Data reported in PubChem BioAssay (NCATS).
Values joined by “and” are separate entries in the source; they are usually repeats but may differ in a detail not shown here. Identical values can stand only once. Inconclusive results are not listed. Active and inactive are the calls of the source. Calls follow the shape of the dose curve; as a rule, active = well fitted curve in the direction sought with a large enough effect; inconclusive = small, poorly fitted or top-dose-only effect, or another doubt; inactive = no such curve, though single readings can be large; an effect the other way counts as inactive or inconclusive.

Experiments:
[1] = target: Cellular tumor antigen p53 (Homo sapiens) (UniProt P04637); test: Primary qHTS for small molecule compounds that upregulate eGFP-tagged delta133p53alpha (in N-terminal) cells. (AID 2060322); conditions: NCI-H358 eGFP-delta133p53alpha fluorescence, 24 h; activation: stronger effect = higher value;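 also: series mostly up to about 56 µM; 0% = DMSO vehicle and 100% = reference activator; nearly all actives have a fitted effect of over 75% in size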
Cellular tumor antigen p53 (Homo sapiens), sequence (P04637 whole entry, looked up): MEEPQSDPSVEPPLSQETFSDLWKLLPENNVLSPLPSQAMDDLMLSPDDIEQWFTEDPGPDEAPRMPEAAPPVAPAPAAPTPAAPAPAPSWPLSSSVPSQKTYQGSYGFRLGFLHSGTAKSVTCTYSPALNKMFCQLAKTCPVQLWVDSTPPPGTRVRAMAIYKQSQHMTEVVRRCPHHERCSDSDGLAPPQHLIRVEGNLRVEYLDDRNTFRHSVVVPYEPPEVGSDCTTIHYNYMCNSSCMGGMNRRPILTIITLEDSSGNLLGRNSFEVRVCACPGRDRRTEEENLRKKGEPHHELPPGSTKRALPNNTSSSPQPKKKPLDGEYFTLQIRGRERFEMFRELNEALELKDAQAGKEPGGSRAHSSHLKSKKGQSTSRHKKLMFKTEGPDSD
Method in brief: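 NCI-H358 cells pre-induced 24 h with 10 ng/ml doxycycline to express N-terminal eGFP-delta133p53alpha, then dosed 24 h at 37C without doxycycline; fixed, Hoechst-stained, GFP intensity by laser scanning cytometry, normalized to DMSO (0%) and 57.5 uM 5-azacytidine (100%).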

[2] = target: Aldehyde dehydrogenase, mitochondrial (Homo sapiens) (UniProt P05091); test: qHTS for Inhibitors of the Aldehyde Dehydrogenase Family (ALDH2) Primary screen (AID 2061308);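 also: plate controls were vehicle for no effect and reference inhibitor for full effect; nearly all actives have a fitted effect of over 55% in size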
[3] = target: Retinaldehyde dehydrogenase 3 (Homo sapiens) (UniProt P47895); test: qHTS for Inhibitors of the Aldehyde Dehydrogenase Family (ALDH1A3) Primary screen (AID 2061315);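 also: plate controls were DMSO vehicle for no effect and reference inhibitor for full effect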

CC1(C)O[C@H]2CC(=O)OC[C@]23[C@H]2CC[C@@]4(C)[C@H](c5ccoc5)OC(=O)[C@H]5O[C@]54[C@]2(C)C(=O)C[C@@H]13
inactive: activation [1] -25.4% and 64.1% and 3.82% | Potency [2] | Potency [3]

C/C=C/C=C/C=C/C(=O)OC1C=C2C(O)OC(=O)[C@]2(O)[C@@]2(C)CCCC(C)(C)[C@H]12 (stereo not given in full)
inactive: activation [1] -2.29% | Potency [2] | Potency [3]

CCC[C@@H]1C[C@@H](C(=O)N[C@@H]([C@H]2O[C@H](SC)[C@H](OP(=O)(O)O)[C@@H](O)[C@H]2O)[C@H](C)Cl)N(C)C1
inactive: activation [1] 13.4% | Potency [2] | Potency [3]

COc1cc(/C=C2\CCCN([C@@H](C)c3ccc(F)cc3)C2=O)ccc1-n1cnc(C)c1
inactive: activation [1] -22.3% | Potency [2] | Potency [3]

C[C@@H]1CCCN1CCc1cc2cc(-c3ccc(C#N)cc3)ccc2o1
inactive: activation [1] -11.5% | Potency [2] | Potency [3]

O=C1OCC(c2ccccc2)=C1Cc1ccccc1
inactive: activation [1] -8.4% | Potency [2] | Potency [3]

CC1C2=CC(=O)OC2(O)CC2C1CCC1C(C)(C)CCC(O)C21C (stereo not given)
inactive: activation [1] 0.763% | Potency [2] | Potency [3]

C[C@@]1(O)[C@H](O)[C@@H](CO)O[C@H]1n1ccc(N)nc1=O
inactive: activation [1] 0.333% | Potency [2] | Potency [3]

C=C(C)[C@@H]1CC=C(COC(=O)NC(=O)c2ncn3c(=O)n(C)nnc23)CC1
inactive: activation [1] 10% | Potency [2] | Potency [3]

CC(C)C[C@@H]1NC(=O)[C@@H]2C[C@@]34C[C@@H]5[C@@]6(C)CCCC(C)(C)C6CC[C@@]5(C)N(c5ccccc53)[C@H]4N2C1=O (stereo not given in full)
inactive: activation [1] 3.82% | Potency [2] | Potency [3]

C/C=C(\C)C(=O)OC[C@H]1O[C@@H](O[C@H]2[C@@H](O[C@H]3O[C@H](COC(=O)/C(C)=C/C)[C@@H](O)[C@H](O)[C@H]3O[C@@H]3O[C@H](COC(=O)/C(C)=C/C)[C@@H](O)[C@H](OC(=O)/C(C)=C/C)[C@H]3O)O[C@H](COC(=O)/C(C)=C/C)[C@@H](O)[C@@H]2O)[C@H](O)[C@@H](O)[C@@H]1O
inactive: activation [1] -15.3% | Potency [2] | Potency [3]

C=CC(C)(CC/C=C(\C)C(=O)OC)OC1OC(COC(=O)CC(C)(O)CC(=O)O)C(OC2OC(CO)C(O)C(O)C2O)C(O)C1O (stereo not given)
inactive: activation [1] -11.5% | Potency [2] | Potency [3]

C/C(=C\CO)CC/C=C(\C)C(=O)O[C@@H]1O[C@H](CO)[C@@H](O)[C@H](O)[C@H]1O
inactive: activation [1] -19.6% | Potency [2] | Potency [3]

CC(=O)OC1CC(C(C)(C)O)OC2CCC3(C)OC4=C(C(=O)C=C5C(C)C(OC(C)=O)C6(C)C(C)OC546)C(O)C3C12C (stereo not given)
inactive: activation [1] 2.68% | Potency [2] | Potency [3]

C[C@@H](Cc1cc2c(c(C(N)=O)c1)N(CCCO)CC2)NCCOc1ccccc1OCC(F)(F)F
inactive: activation [1] 13.7% | Potency [2] | Potency [3]

Nc1nc2c(nc(Sc3ccc(Cl)cc3)n2[C@@H]2O[C@@H]3COP(=O)(O)O[C@H]3[C@H]2O)c(=O)[nH]1
inactive: activation [1] 1% | Potency [2] | Potency [3]

C=C(C(=O)O)C1CCC2(C)CCC(O)C(=C)C2C1 (stereo not given)
inactive: activation [1] 9.82% | Potency [2] | Potency [3]

N#CC1C(=O)N=C(c2cc(Cl)ccc2O)C=C1c1cc(OCc2ccccc2)cc(OCc2ccccc2)c1 (stereo not given)
inactive: activation [1] -17.7% | Potency [2] | Potency [3]

CC1(C)OC(=O)C=C[C@@]2(C)C1CC(=O)[C@]1(C)C2CC[C@@]2(C)[C@H](c3ccoc3)OC(=O)[C@H]3O[C@]321 (stereo not given in full)
inactive: activation [1] -19.1% | Potency [2] | Potency [3]

Nc1c(NC/C=C\COc2cc(CN3CCCCC3)ccn2)c(=O)c1=O
inactive: activation [1] -10.3% | Potency [2] | Potency [3]

CC[C@@H](C)[C@@H]1OC2(C=C[C@H]1C)C[C@@H]1C[C@H](C/C=C(\C)[C@H](O[C@H]3C[C@H](OC)[C@H](O[C@H]4C[C@H](OC)[C@H](NC(C)=O)[C@H](C)O4)[C@H](C)O3)[C@H](C)/C=C/C=C3\CO[C@H]4[C@H](O)C(C)=C[C@@H](C(=O)O1)[C@@]34O)O2 (stereo not given in full)
inactive: activation [1] 24.3% | Potency [2] | Potency [3]

NC(=O)[C@H](Cc1ccccc1)NC(=O)[C@H](CCCN=C(N)N)NC(=O)C12CC3CC(CC(C3)C1)C2
inactive: activation [1] -9% | activity change, negative = inhibition [2] 0.973% [at 11.2 µM] | activity change, negative = inhibition [3] -5.76% [at 11.2 µM]

COc1ccc(CCC(=O)O)c(O[C@@H]2O[C@H](CO)[C@@H](O)[C@H](O)[C@H]2O)c1
inactive: activation [1] -13.7% | Potency [2] | Potency [3]

CC(=O)OCC(Cc1ccccc1)NC(=O)C(Cc1ccccc1)NC(=O)c1ccccc1 (stereo not given)
inactive: activation [1] -13% | Potency [2] | Potency [3]

COc1c2c(c(C)c3c1C(=O)OC3)OC1(C)CC(O)C34OC(OC)(OC3(C)C)C(O)CC4(C)C1C2 (stereo not given)
inactive: activation [1] -2.29% | Potency [2] | Potency [3]
